Measured values from PubChem BioAssay AID488899 (Broad Institute, 2010).
The whole screen tested about 330,000 compounds, of which about 2,800 (0.85%) were called active.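 Rule for the calls: active = mean inhibition across replicates of 60% or more, whatever share of single replicates reaches that level; inconclusive = some that reach 60%, reason not given; inactive = mean inhibition across replicates below 60%.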 The entries come from a sample that favours actives as a whole.

Assay: MITF transcriptional activity suppression – cell-based, SK-MEL-5, single point, luciferase, primary screen (AID 488899)
Conditions: SK-MEL-5 TRPM1 promoter luciferase, 24 h; at 12.5 µM; hits give high values
In the case of COC(=O)COc1ccc2c(=O)c(Oc3ccccc3Br)coc2c1, the inhibition was -0.261% (inactive). In the case of COc1ccccc1N1CCN(/N=C\C(Br)=C\c2ccccc2)CC1, the inhibition was -56.4% (inactive). In the case of Nc1ccccc1SC(C[N+](=O)[O-])c1ccccc1 (stereo not drawn), the inhibition was 75.5% (active). For COc1ccc2c(c1)c(=Cc1ccc(N(C)C)cc1)c1cc(-c3ccccc3)[n+](C)n12, the inhibition was 95.7% (active). For CC(C)(C)n1nc2c(c1NC(=O)c1ccc(S(=O)(=O)N3CCCC3)cc1)CS(=O)C2 (stereo not drawn), the inhibition was -11.4% (inactive). In the case of Cc1ccc(-c2cn3cc(C)ccc3n2)cc1, the inhibition was 93.3% (active). In the case of O=C1C(Cl)=C(Oc2ccccc2)C(=O)c2ccccc21, the inhibition was 89.7% (active). For CC(=O)c1cccc(NC(=O)C2CCN(C(=O)c3ccccc3Cl)CC2)c1, the inhibition was 28.4% (inactive). With CC1C(C)N(C(=O)CCl)c2ccccc2N1C(=O)CCl (stereo not drawn) the inhibition was 91.3% (active). In the case of Cc1ccc(CN2CC(C(=O)N3CCN(S(=O)(=O)c4ccccc4)CC3)CC2=O)cc1 (stereo not drawn), the inhibition was -1.06% (inactive). With CCOC(=O)CCC(NC(=O)c1ccc(CNc2nc3cc(C(F)(F)F)ccc3nc2C(=O)OCC)cc1)C(=O)OCC (stereo not drawn) the inhibition was 3.92% (inactive). For Cn1cc(S(=O)(=O)N2CCN(c3ccc(F)cc3)CC2)c(=O)n(C)c1=O, the inhibition was 1.94% (inactive). For COc1ccc(OCCNS(=O)(=O)Cc2ccccc2)cc1, the inhibition was 0.0862% (inactive). In the case of Cn1c2ccccc2c2c(C(=O)N3CCN(c4ccc(F)cc4)CC3)cn(C3CCCC3)c(=O)c21, the inhibition was -8.48% (inactive). In the case of COc1cccc2sc3cc(NCC[C@@H]4CCCN4C)ccc3c(=O)c12, the inhibition was -35.6% (inactive). In the case of N#Cc1cc([N+](=O)[O-])ccc1Oc1cccc(/C=N/NC(=O)c2ccc(Cl)cc2)c1, the inhibition was 4.52% (inactive). With CCc1nn(-c2cc(Oc3cccc4ccccc34)nc(-c3ccccc3)n2)c(N)c1C#N the inhibition was 86.1% (active). For O=C(c1cccc(S(=O)(=O)N2CCCCCC2)c1)N1CCN(Cc2ccccc2)CC1, the inhibition was -3.86% (inactive). With O=C1Nc2cc(C(=O)N3CCC(N4CCCCC4)CC3)ccc2S/C1=C\c1ccccc1 the inhibition was 88.1% (active). With C[C@@H](NC(=O)c1nc[nH]c1C(=O)N1CCN(C(=O)OC(C)(C)C)CC1)c1ccccc1 the inhibition was -1.66% (inactive). With CSc1ncc(Cl)c(C(=O)Nc2cc(C)ccc2C)n1 the inhibition was 18.6% (inactive). For NC(=O)C1(N2CCCC2)CCN(Cc2ccccc2)CC1, the inhibition was -3.66% (inactive). With COc1ccc2ccccc2c1/C=N/NC(=O)c1cc(C)[nH]n1 the inhibition was -14.1% (inactive). In the case of C=CC1=C(C(=O)O)N2C(=O)[C@@H](NC(=O)/C(=N\OCC(=O)O)c3csc(N)n3)[C@H]2SC1, the inhibition was -2.96% (inactive). For COc1ccc(OC)c(Cc2cnc3nc(N)nc(N)c3c2C)c1, the inhibition was 8.03% (inactive). For COc1cc2c(cc1OC)CN(CC(=O)Nc1ccc(F)cc1)CC2, the inhibition was 4.57% (inactive). With Cc1ccc(OCC(=O)Nc2ccc3oc(=O)ccc3c2)cc1C the inhibition was -15.4% (inactive). With CC(C)CC[n+]1ccn(C2=C([O-])c3ccccc3C(=O)/C2=N\S(=O)(=O)c2ccccc2)c1 the inhibition was 91.1% (active). With CCN(CC)S(=O)(=O)c1ccc(N2CCCC2)c(NC(=O)c2ccc([N+](=O)[O-])o2)c1 the inhibition was 88.5% (active). For COc1ccc(CCNc2cc(N3CCN(C(=O)c4ccccc4OC)CC3)ccc2[N+](=O)[O-])cc1OC, the inhibition was 77.2% (active). In the case of CCCCNC(=O)C(C)N(CCN(C)C)C(=O)CCCCCN1C(=O)NC(c2ccc(Cl)cc2)C(C(=O)OCc2ccccc2)=C1C (stereo not drawn), the inhibition was 94.5% (active). With CCCC(O)(c1ccccc1)C(c1ccccc1)c1ccccn1 (stereo not drawn) the inhibition was 4.1% (inactive). For COC(=O)c1sccc1NC(=S)Nc1ccc(C)cc1, the inhibition was -74.3% (inactive). With CS(=O)(=O)c1ccc2nnn(OCC(=O)Nc3cccc(C#N)c3)c2c1 the inhibition was 10.8% (inactive). With C/C(CC(=O)NCc1ccc(Cl)cc1)=N\NC(=O)COc1ccc(C)cc1Br the inhibition was 40.1% (inactive). For C#CCOCCOCCOCCNc1nc(N2CCN(C(=O)CCCCCCCCCCNC(=O)Cn3cc(CCCCCN)nn3)CC2)nc(N2CCN(C(=O)CCCCCCCCCCNC(=O)[C@H](CO)n3cc(CCCSC)nn3)CC2)n1, the inhibition was 23.1% (inactive). In the case of O=C(O)CCCn1c(=O)c2cccn2c2ccc(F)cc21, the inhibition was 7.45% (inactive). For Cn1c(=O)c2c(n(Cc3ccccc3)c1=O)NC(=O)C2CC(=O)N1CCc2ccccc2C1 (stereo not drawn), the inhibition was -5.67% (inactive). In the case of C#CCOCCOCCOCCNc1nc(N2CCOCC2)nc(N2CCN(C(=O)[C@H](Cc3ccc(O)cc3)n3cc(CCO)nn3)CC2)n1, the inhibition was 4.74% (inactive). In the case of Cc1ccc(/C=N/NC(=O)C2=NNC(c3ccccc3)(c3ccccc3)C2)c(O)c1, the inhibition was 76.5% (active). For COc1ccc2sc(-c3ccc(N(C)C)cc3)c(C#CCO)c2c1, the inhibition was -46.5% (inactive). For COc1cc(C#Cc2ccc3cc(CCCO)oc(=O)c3c2)cc(OC)c1, the inhibition was -11.2% (inactive). With COCCSc1nnc(NC(=O)CCS(=O)(=O)Cc2ccccc2)s1 the inhibition was -6.5% (inactive). With Cc1nc(-c2nnc(SCC(=O)Nc3cc(C(F)(F)F)cc(C(F)(F)F)c3)n2C)cs1 the inhibition was 6.42% (inactive). In the case of CCOC(=O)c1ccccc1NC(=O)CSc1nc2c(sc(=S)n2CC)c(=O)[nH]1, the inhibition was -3.35% (inactive). In the case of O=C(Nc1ccccc1)C1CCN(C(=O)c2ccc(Br)cc2)CC1, the inhibition was -9.91% (inactive). With CC1=Nn2c(nnc2-c2ccccc2)SC1 the inhibition was -0.377% (inactive). In the case of CCOC(=O)c1c(S(=O)(=O)NCC(=O)Nc2ccc(C)cc2)c(C)n(C)c1C, the inhibition was 7.89% (inactive). For Cc1ccc(-c2cn3cc([N+](=O)[O-])ccc3n2)cc1, the inhibition was 48.1% (inactive). With CCN(CC)C(=O)CN(c1cccc([N+](=O)[O-])c1)S(=O)(=O)c1ccccc1 the inhibition was -4.33% (inactive). For CCN(CC)CCCC(C)n1c2nc(=O)[nH]c(=O)c-2nc2cc(Cl)ccc21 (stereo not drawn), the inhibition was 83.3% (active). With O=C(COC(=O)CSc1nnc(-c2ccc(Cl)cc2)o1)Nc1cc(Cl)cc(Cl)c1 the inhibition was -3.64% (inactive). For CC1CCCN(C(=O)CN2C(=O)c3ccccc3S2(=O)=O)C1 (stereo not drawn), the inhibition was 11.4% (inactive). For C=CCn1c(=S)[nH]c2scc(-c3ccco3)c2c1=O, the inhibition was 1.55% (inactive). With CCCCN1CC(COCc2ccccc2)OCCS1(=O)=O (stereo not drawn) the inhibition was 6.74% (inactive). In the case of O=C(c1cc(COc2ccc(F)cc2F)on1)N1CCOCC1, the inhibition was -44.5% (inactive). For COCCN1C(=O)C(=O)/C(=C(/O)c2ccc(S(=O)(=O)N3CCOCC3)cc2)C1c1ccc(OC)c(OC)c1 (stereo not drawn), the inhibition was 2.98% (inactive). With CC(C)c1nc2oc3c(N4CCN(C)CC4)ncnc3c2c2c1CCC2 the inhibition was 5.53% (inactive). For Cc1cccc(NC(=O)c2nnn(-c3cccc(C(F)(F)F)c3)c2N)c1, the inhibition was -39.6% (inactive). In the case of Cc1coc2c(O)cc3c(c12)OC1(N2CCCCC2)C(=O)NCCCC31 (stereo not drawn), the inhibition was 77.4% (active). With Cc1ccccc1N1CCN(C(=O)c2cccnc2)CC1 the inhibition was 2.88% (inactive). With O=C(CN1C(=O)c2ccccc2S1(=O)=O)NC1CCCCC1 the inhibition was 4.83% (inactive). For COc1ccc(C(=O)NCC(=O)N/N=C/c2ccc([N+](=O)[O-])o2)cc1OC, the inhibition was 10.3% (inactive). For Brc1ccc2ncnc(NCc3cccnc3)c2c1, the inhibition was -1.36% (inactive). With CN(C(=O)c1cc2c(=O)n3ccccc3nc2s1)C1CCCCC1 the inhibition was -36.7% (inactive). With CC(C)CN1CC(C)C(=O)N(c2ccccc2)C1=S (stereo not drawn) the inhibition was -5.49% (inactive). With COC(=O)C1=C(NC(=O)C(C)(C)C)CCS1 the inhibition was -3.02% (inactive). With Cc1ccc(N2C(=O)CC(Nc3cccc4ccccc34)C2=O)cc1 (stereo not drawn) the inhibition was 8.42% (inactive). For COc1ccc(Cc2nnc(N/N=C/c3ccccc3O)[nH]c2=O)cc1OC, the inhibition was 64% (active). With O=[N+]([O-])/C=C/c1ccc2c(ccn2Cc2ccccc2)c1 the inhibition was 69.6% (active). In the case of O=C(CCCCCCCC(=O)N1CCCCC1)N1CCCCC1, the inhibition was 0.359% (inactive). In the case of COc1ccccc1OCCNc1cc(N2CCOCC2)ccc1[N+](=O)[O-], the inhibition was -28% (inactive). With CCOc1ccc(NC(=O)CCC(=O)NNC(=O)NC2CCCCC2)cc1 the inhibition was -2.59% (inactive). For N#Cc1ccc(Oc2ccc(C(F)(F)F)cc2NC(=O)c2ccc(F)cc2)cc1, the inhibition was -2.39% (inactive). For O=C(NCC1(N2CCCCC2)CCCCC1)c1cccc(S(=O)(=O)Nc2ccccc2Cl)c1, the inhibition was -26.7% (inactive). For N=C1C(c2nc3ccccc3s2)=C(O)CN1NC(=O)c1ccc([N+](=O)[O-])cc1, the inhibition was 14.1% (inactive). For CC1(C)CC(N2CCN(C(c3ccccc3)c3ccccc3)CC2)=CC(=[N+]2CCCCC2)C1, the inhibition was 94% (active). In the case of O=S(=O)(NCc1ccccc1Cl)c1cnc[nH]1, the inhibition was 9.3% (inactive). For O=C(CCl)N(Cc1cccc([N+](=O)[O-])c1)c1cccc(Cl)c1, the inhibition was 66.2% (active). For Cc1ccc(C)c(S(=O)(=O)N(C)c2ccc(OC(=O)C3CCN(C(=O)c4ccc(F)cc4)CC3)cc2)c1, the inhibition was -0.817% (inactive). In the case of Cc1cc(C)nc(SCc2ccccc2C#N)n1, the inhibition was 4.69% (inactive). For COC(=O)c1ccc(CN2CCC(CO)(Cc3ccc(OC)cc3)CC2)cc1, the inhibition was -13% (inactive). For CC(C)(c1ccccc1)c1ccc(OCCN)cc1, the inhibition was -6.11% (inactive). In the case of CCOc1ccc(-n2c(O)c(/C=N/Nc3nc(C)cc(C)n3)c3ccccc3c2=O)cc1, the inhibition was 67.6% (active). In the case of CCN(CC)S(=O)(=O)c1cccc(NC(=O)c2ccc(S(=O)(=O)N3CCCC3)cc2)c1, the inhibition was 11% (inactive). For Cc1cccc(NC(=O)c2nc(S(=O)(=O)Cc3ccccc3)ncc2Cl)c1, the inhibition was 70.8% (active). For CN(C)CCN=c1cc(-c2ccccc2)oc2ccc(Cl)cc12, the inhibition was -36.2% (inactive). For COc1ccc(CN2CCNC(=O)C2CC(=O)NCc2cn[nH]c2-c2ccccc2)c(F)c1 (stereo not drawn), the inhibition was -6.25% (inactive). For CCNC(=S)NCC, the inhibition was 5.56% (inactive). With COc1ccc(/C=C/C2=CC(C)(C)NC(=S)N2)c(OC)c1 the inhibition was 10.5% (inactive). With CCc1ccc(NC(=O)CN2CCC(C(=O)c3ccc(OC)cc3)CC2)cc1 the inhibition was 16.5% (inactive). With CC1CCCCC1NC(=O)COC(=O)Cc1ccc(Cl)cc1 (stereo not drawn) the inhibition was 6.02% (inactive). In the case of CC(=O)Oc1c(C(=O)c2nnc(C)o2)c(=O)n(Cc2ccccc2)c2ccccc12, the inhibition was 66% (active).
